Assay in all cases: NCI-60 one-dose screen, 48 h (100 = growth as untreated, 0 = no growth, -100 = all killed)
The subject of one assay is NCI/ADR-RES ovarian. The following applies: 10 µM.
The subject of another assay is T-47D breast. The following applies: 10 µM.
A further assay has as its system MDA-MB-435 melanoma. The following applies: 10 µM.
The test system of another assay is SW-620 colon. Particulars: 10 µM.
A further assay concerns MCF7 breast. Particulars: 10 µM unless noted.
The next assay concerns HCT-116 colon. The following applies: 10 µM.
Another assay concerns HCC-2998 colon. The following applies: 10 µM.
The test system of the next assay is KM12 colon. Particulars: 10 µM.
Another assay has as its system BT-549 breast. Particulars: 10 µM.

Values joined by “and” are separate entries in the source; they are usually repeats but may differ in a detail not shown here. Identical values can stand only once. About 83,000 compounds went through this panel and 20% of them were active in at least one assay; those are over-represented in the sample as a whole.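 Cell lines were cultured in 96-well plates, exposed to a single compound concentration, and assessed for percent growth 48 hours later.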 Active and inactive are the calls of the source. How the source made its calls: active means growth percent below 10; inactive means the rest.

Here are results for 15 compounds from PubChem BioAssay (NCI).

For the compound `O=C1C=Cc2ccccc2C1=O`, the growth in the assay with NCI/ADR-RES ovarian was 93.8% (inactive); with T-47D breast, 97.2% (inactive); in the assay with MDA-MB-435 melanoma, 5.35% (active); with SW-620 colon, 50.5% (inactive); in the assay with MCF7 breast, 66.1% (inactive); in the assay with HCT-116 colon it was 87.7% (inactive). Further, the figures for the growth in the assay with HCC-2998 colon and in the assay on KM12 colon were 112% (inactive) and 110% (inactive), respectively.

Consider `Oc1c(I)cc(I)cc1I`, for which the growth in the assay with T-47D breast was 103% (inactive); in the assay with MDA-MB-435 melanoma, 113% (inactive); in the assay with SW-620 colon, 107% (inactive); in the assay on MCF7 breast, 95.4% (inactive); with KM12 colon it was 110% (inactive).

Consider `S=C=NCCc1ccccc1`, for which the growth in the assay on NCI/ADR-RES ovarian was 21.4% (inactive); with T-47D breast it was 40.4% (inactive); in the assay with BT-549 breast, -20.2% (active); in the assay with MDA-MB-435 melanoma, 66.4% (inactive); in the assay on SW-620 colon, 56% (inactive); with MCF7 breast, 20.3% (inactive). Also, the growth with HCT-116 colon is 27.1% (inactive); in the assay on KM12 colon, 41.9% (inactive).

Consider `CC[C@@H](C)[C@@H]1NC(=O)C(NC(=O)C(CC(C)C)N(C)C(=O)C2CCCN2C(=O)C(C)O)C(C)OC(=O)C(Cc2ccc(OC)cc2)N(C)C(=O)C2CCCN2C(=O)C(CC(C)C)NC(=O)C(C)C(=O)C(C(C)C)OC(=O)C[C@H]1O` (some centres undefined), for which the growth was -43.2% (active) in the assay with NCI/ADR-RES ovarian; -32.5% (active) in the assay on T-47D breast; -74.2% (active) in the assay on BT-549 breast; -91.8% (active) with MDA-MB-435 melanoma; -45.5% (active) in the assay with SW-620 colon; -27.7% (active) with MCF7 breast. The growth is -28.8% (active) with HCT-116 colon and -49.8% (active) with KM12 colon.

Take `COc1ccc(/C=C\[N+](=O)[O-])cc1OC`: the growth with NCI/ADR-RES ovarian is 91.3% (inactive) and 86.9% (inactive); in the assay on T-47D breast it was 62.8% (inactive) and 42.3% (inactive); in the assay on BT-549 breast it was 92% (inactive) and 70.3% (inactive); in the assay with MDA-MB-435 melanoma it was 12.3% (inactive) and 31.1% (inactive); with SW-620 colon, 37.7% (inactive) and 55.6% (inactive); in the assay on MCF7 breast, 12.6% (inactive) and 16.4% (inactive). For the same compound, the growth was 13.2% (inactive) and 0.137% (active) in the assay with HCT-116 colon; 61% (inactive) and 54.3% (inactive) in the assay on HCC-2998 colon; 33.7% (inactive) and 57.2% (inactive) in the assay with KM12 colon.

In the case of `O=[N+]([O-])c1ccc(N2CCOCC2)c2c1no[n+]2[O-]`, the growth is 16.3% (inactive) with NCI/ADR-RES ovarian; 2.59% (active) with T-47D breast; -41.5% (active) in the assay on BT-549 breast; 29.2% (inactive) in the assay on MDA-MB-435 melanoma; 3.22% (active) in the assay with SW-620 colon; 13.7% (inactive) with MCF7 breast. The growth in the assay with HCT-116 colon was -25.9% (active); with HCC-2998 colon, -49.1% (active); in the assay on KM12 colon, -73.5% (active).

Take `NC(=O)c1cc([N+](=O)[O-])c(Cl)c([N+](=O)[O-])c1Cl`: the growth is 20.4% (inactive) in the assay on NCI/ADR-RES ovarian; -36.7% (active) in the assay on T-47D breast; 68.3% (inactive) with BT-549 breast; 11.1% (inactive) in the assay on MDA-MB-435 melanoma; -79.9% (active) with SW-620 colon; -44.4% (active) in the assay with MCF7 breast. For the same compound, the growth in the assay with HCT-116 colon is -39.2% (active); in the assay with HCC-2998 colon it was 39.2% (inactive); in the assay with KM12 colon, 19.1% (inactive).

Take `CC[C@@]1(O)C[C@H](OC2CC(N(C)C)C(O)C(C)O2)c2c(cc3c(c2O)C(=O)c2c(O)ccc(O)c2C3=O)[C@H]1C(=O)OC` (some centres undefined): the growth with NCI/ADR-RES ovarian was -64.1% (active); in the assay on T-47D breast it was -42% (active); in the assay on BT-549 breast, -80.2% (active); in the assay on MDA-MB-435 melanoma it was -95.7% (active); in the assay with SW-620 colon, -90.5% (active); in the assay with MCF7 breast it was -39.6% (active). Besides, the results for the growth in the assay with HCT-116 colon and with KM12 colon were -70.5% (active) and -58.1% (active), respectively.

For the compound `O=[N+]([O-])/C=C/c1ccc(Cl)cc1[N+](=O)[O-]`, the growth is 32.1% (inactive) in the assay on NCI/ADR-RES ovarian; -6.41% (active) with T-47D breast; 76.8% (inactive) in the assay with MDA-MB-435 melanoma; -90.2% (active) with SW-620 colon; -69.2% (active) in the assay with MCF7 breast; -100% (active) with HCT-116 colon. Besides, the growth is 105% (inactive) in the assay with HCC-2998 colon and 29.1% (inactive) in the assay with KM12 colon.

For `O=C(CCl)Nc1ccc(Cl)cc1`, the growth in the assay with NCI/ADR-RES ovarian was 68.3% (inactive); in the assay with T-47D breast it was 56% (inactive); with MDA-MB-435 melanoma, 48.5% (inactive); with SW-620 colon, 39.7% (inactive); with MCF7 breast, 16.9% (inactive); in the assay on HCT-116 colon, 18.9% (inactive). Besides, the growth is 98.3% (inactive) in the assay with HCC-2998 colon and 67.8% (inactive) with KM12 colon.

In the case of `Oc1ccccc1-c1ccccc1`, the growth is 99.9% (inactive) and 110% (inactive) in the assay on NCI/ADR-RES ovarian; 94% (inactive) with T-47D breast; 111% (inactive) and 96.9% (inactive) with BT-549 breast; 107% (inactive) and 111% (inactive) with MDA-MB-435 melanoma; 109% (inactive) and 103% (inactive) in the assay on SW-620 colon; 98.1% (inactive) and 94.1% (inactive) in the assay on MCF7 breast. In addition, the growth in the assay on HCT-116 colon is 109% (inactive) and 96.6% (inactive); with HCC-2998 colon it was 92.7% (inactive); in the assay on KM12 colon it was 102% (inactive) and 109% (inactive).

With `N#CCc1ccccc1`, the growth with NCI/ADR-RES ovarian was 103% (inactive); in the assay on T-47D breast, 103% (inactive); in the assay on BT-549 breast, 91.7% (inactive); in the assay with MDA-MB-435 melanoma, 110% (inactive); in the assay with SW-620 colon it was 100% (inactive); with MCF7 breast it was 97.7% (inactive). For the same compound, the growth in the assay on HCT-116 colon is 102% (inactive); in the assay with HCC-2998 colon, 106% (inactive); in the assay with KM12 colon it was 111% (inactive).

For `C/C(=C\c1ccc(Cl)c(Cl)c1)[N+](=O)[O-]`, the growth in the assay on NCI/ADR-RES ovarian is 30.8% (inactive) and 93.2% (inactive); in the assay on T-47D breast, -79.3% (active) and 57.7% (inactive); in the assay on BT-549 breast it was 76.3% (inactive) and 103% (inactive); in the assay with MDA-MB-435 melanoma, 126% (inactive); in the assay with SW-620 colon it was -89.1% (active) and 98.6% (inactive); in the assay on MCF7 breast it was -85.1% (active) and 80.6% (inactive). Moreover, the growth in the assay on HCT-116 colon is -91.5% (active) and 88.2% (inactive); with HCC-2998 colon, 99.6% (inactive) and 100% (inactive); in the assay on KM12 colon, -35.5% (active) and 98.3% (inactive).

As to `[Cl][Sn]([c]1ccccc1)([c]1ccccc1)[c]1ccccc1`, the growth was -37.7% (active) with NCI/ADR-RES ovarian; -83.1% (active) in the assay with BT-549 breast; -83.9% (active) in the assay on MDA-MB-435 melanoma; -56.2% (active) in the assay with SW-620 colon; -81.1% (active) in the assay with MCF7 breast; -97.3% (active) in the assay with HCT-116 colon. Also, the figures for the growth in the assay on HCC-2998 colon and in the assay on KM12 colon were -83.9% (active) and -71.3% (active), respectively.

As for `C[CH2][Hg][S]c1ccccc1C(=O)O`, the growth was -13.9% (active) in the assay on NCI/ADR-RES ovarian; -80% (active) in the assay with T-47D breast; -73.4% (active) with BT-549 breast; -12.7% (active) in the assay on MDA-MB-435 melanoma; -87% (active) with SW-620 colon; -95.9% (active) in the assay on MCF7 breast. The growth is -88.9% (active) in the assay with HCT-116 colon, 59.8% (inactive) with HCC-2998 colon and 69.9% (inactive) with KM12 colon.
